The nature of assay [1]: qHTS assay to test for compound auto fluorescence at 535 nm (green) in HEK293 cells (AID 720680).
The nature of assay [2]: qHTS assay to test for compound auto fluorescence at 460 nm (blue) in HEK293 cell free culture (AID 720681). The procedure, abridged: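 Compounds were added to cell-free DMEM with 10% FBS and fluorescence read directly. The blue channel used 405 nm excitation and 460 nm emission, with triamterene as the reference fluorophore.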
A short description of assay [3]: qHTS assay to test for compound auto fluorescence at 535 nm (green) in HEK293 cell free culture (AID 720682). The essentials: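 Green-label autofluorescence (485 nm excitation, 535 nm emission) measured on compound added to cell-free culture medium (DMEM, 10% FBS). Output is expressed relative to fluorescein.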
Assay [4] can be described thus: qHTS assay to test for compound auto fluorescence at 590 nm (red) in HEK293 cell free culture (AID 720683). The procedure, abridged:
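Cell-free wells of DMEM with 10% FBS received compound, and intrinsic fluorescence was read at excitation/emission 540/590 nm. Values expressed as equivalence to Rose Bengal sodium.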
In general terms: In qHTS, concentration-response curves come from the screen itself.

Assay [5] is described as follows: qHTS assay to test for compound auto fluorescence at 590 nm (red) in HepG2 cell free culture (AID 720684). The essentials: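 Compound was pinned into wells holding MEM with 10% FBS and no cells, and red fluorescence was read at Ex/Em 540/590 nm. Signal is expressed as auto fluorescence equivalency relative to Rose Bengal sodium.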
Assay [6] is described as follows: qHTS assay to test for compound auto fluorescence at 460 nm (blue) in HepG2 cell free culture (AID 720685). The essentials:
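Compound (23 nL) or DMSO pinned into cell-free MEM with 10% FBS; blue fluorescence read at 405/460 nm excitation/emission, expressed as auto-fluorescence equivalency to triamterene.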

Assay [7] in a line: qHTS assay to test for compound auto fluorescence at 535 nm (green) in HepG2 cell free culture (AID 720686).
A short description of assay [8]: qHTS assay to test for compound auto fluorescence at 460 nm (blue) in HepG2 cells (AID 720687). The essentials: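 HepG2 cells in MEM with 10% FBS, attached overnight at 37 C, were exposed to compound or DMSO for 1 hr at 37 C, 5% CO2. Blue fluorescence was read at 405/460 nm, with triamterene as reference fluorophore.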
Assay [9] addresses Glucocorticoid receptor (Homo sapiens) (UniProt P04150). Briefly: qHTS assay to identify small molecule agonists of the glucocorticoid receptor (GR) signaling pathway (AID 720691; active = well fitted activation curve with a large enough effect in the signal ratio in the repeat runs, not every such curve was filed as active; the % refers to the signal ratio). The procedure, abridged: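 Beta-lactamase reporter activity, read as fluorescence intensity, was measured in GR-bla HeLa cells exposed to compounds for 18 h at 37 C and then loaded with LiveBLAzer B/G FRET substrate for 2 h at room temperature.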

Assay [10] is described as follows: qHTS assay to identify small molecule antagonists of the glucocorticoid receptor (GR) signaling pathway - cell viability counter screen (AID 720693). Also: nearly all actives have a fitted effect of over 55% in size.
A short description of assay [11]: qHTS assay for identifying genotoxic compounds that show differential cytotoxicity against isogenic chicken DT40 cell lines with known DNA damage response pathways - wild type cell line (AID 743012). Also: nearly all actives have a fitted effect of over 60% in size. Also: potency is read from the fitted curve at half-maximal effect. The essentials:
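Quantitative HTS on parental DT40 cells: 40 h compound treatment at 37 C/5% CO2, with viability then determined by CellTiter-Glo luminescence. Values serve as the DNA repair-proficient reference for differential cytotoxicity.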

A short description of assay [12]: qHTS assay for identifying genotoxic compounds that show differential cytotoxicity against isogenic chicken DT40 cell lines with known DNA damage response pathways - Rev3 mutant cell line (AID 743014). Also: nearly all actives have a fitted effect of over 55% in size. Also: potency is read from the fitted curve at half-maximal effect.
The nature of assay [13]: qHTS assay for identifying genotoxic compounds that show differential cytotoxicity against isogenic chicken DT40 cell lines with known DNA damage response pathways - Rad54/Ku70 mutant cell line (AID 743015). Also: nearly all actives have a fitted effect of over 60% in size. Also: potency is read from the fitted curve at half-maximal effect.
Assay [14] can be described thus: qHTS assay to identify small molecule antagonists of the androgen receptor (AR) signaling pathway using the MDA cell line - cell viability counter screen (AID 743041; also: nearly all actives have a fitted effect of over 45% in size; also: potency is read from the fitted curve at half-maximal effect). The procedure, abridged:
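MDA-kb2 AR-luc cells (MMTV-luciferase, AR/GR responsive) treated with compounds plus R1881 agonist for 16 h at 37C. CellTiter-Fluor added at 15.5 h; fluorescence read after 30 min in the same wells.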

Assay [15] is described as follows: qHTS assay to identify small molecule antagonists of the androgen receptor (AR) signaling pathway - cell viability counter screen (AID 743033; also: nearly all actives have a fitted effect of over 45% in size).
The target of assay [16] is Androgen receptor (Homo sapiens) (UniProt P10275). Briefly: qHTS assay to identify small molecule agonists of the androgen receptor (AR) signaling pathway (AID 743036; active = well fitted activation curve with a large enough effect in the signal ratio in the repeat runs, with a control signal flat, not every such curve was filed as active; the % refers to the signal ratio). The procedure, abridged:
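AR-UAS-bla HEK293 cells, plated 4 h before dosing, were treated with compound for 16 h at 37C. beta-Lactamase reporter read after 2 h with LiveBLAzer B/G FRET substrate at room temperature.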

Assay [17] has the same target. The assay is described as follows: qHTS assay to identify small molecule agonists of the androgen receptor (AR) signaling pathway using the MDA cell line (AID 743040; also: nearly all actives have a fitted effect of over 20% in size). The essentials: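 MDA-kb2 breast carcinoma cells carrying MMTV-luciferase (responsive to AR and GR), plated 5 h then treated 16 h with compounds at 37C, 0% CO2. Read-out was ONE-Glo luminescence after 30 min at room temperature.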

The target is the same in assay [18]. The assay is described as follows: qHTS assay to identify small molecule antagonists of the androgen receptor (AR) signaling pathway using the MDA cell line (AID 743042; also: nearly all actives have a fitted effect of over 55% in size). The essentials:
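MDA-kb2 breast carcinoma cells carrying MMTV-luciferase (AR/GR responsive) were co-treated with compounds and the agonist R1881 for 16 h at 37C. Inhibition read as ONE-Glo luminescence; CellTiter-Fluor fluorescence measured in parallel for cytotoxicity.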

For assay [19] the target is unchanged. Briefly: qHTS assay to identify small molecule antagonists of the androgen receptor (AR) signaling pathway (AID 743035; active = well fitted inhibition curve with a large enough effect in the signal ratio in the repeat runs, not every such curve was filed as active; the % refers to the signal ratio). The procedure, abridged:
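Cell line: GeneBLAzer AR-UAS-bla GripTite (HEK293). Stimulus: R1881 added after compound. Exposure: 16 h, 37C, 5% CO2. Readout: LiveBLAzer B/G FRET fluorescence after 2 h at room temperature.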

Assay [20] has as its target Glucocorticoid receptor (Homo sapiens) (UniProt P04150). The assay is described as follows: qHTS assay to identify small molecule antagonists of the glucocorticoid receptor (GR) signaling pathway (AID 720692; active = well fitted inhibition curve with a large enough effect in the signal ratio in the repeat runs, not every such curve was filed as active; the % refers to the signal ratio). The procedure, abridged:
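Fluorescence from cleaved LiveBLAzer B/G FRET substrate reports GRE-driven beta-lactamase in HeLa cells; compounds are tested against 5 nM dexamethasone (final) over 18 h at 37 C, substrate incubation 2 h at room temperature.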

A number with no mark means an inactive call. Inconclusive results are not listed. The source made the active and inactive calls. Unless noted, calls follow the shape of the dose curve; as a rule, active = well fitted curve in the direction sought with a large enough effect in the repeat runs; inconclusive = weak or mixed curves; inactive = no such curve, though single readings can be large; an effect the other way counts as inactive or inconclusive.
% is scaled to controls: 0 for no effect and ±100 for the full control effect.

Sequence of Androgen receptor (Homo sapiens) (P10275 whole entry, looked up): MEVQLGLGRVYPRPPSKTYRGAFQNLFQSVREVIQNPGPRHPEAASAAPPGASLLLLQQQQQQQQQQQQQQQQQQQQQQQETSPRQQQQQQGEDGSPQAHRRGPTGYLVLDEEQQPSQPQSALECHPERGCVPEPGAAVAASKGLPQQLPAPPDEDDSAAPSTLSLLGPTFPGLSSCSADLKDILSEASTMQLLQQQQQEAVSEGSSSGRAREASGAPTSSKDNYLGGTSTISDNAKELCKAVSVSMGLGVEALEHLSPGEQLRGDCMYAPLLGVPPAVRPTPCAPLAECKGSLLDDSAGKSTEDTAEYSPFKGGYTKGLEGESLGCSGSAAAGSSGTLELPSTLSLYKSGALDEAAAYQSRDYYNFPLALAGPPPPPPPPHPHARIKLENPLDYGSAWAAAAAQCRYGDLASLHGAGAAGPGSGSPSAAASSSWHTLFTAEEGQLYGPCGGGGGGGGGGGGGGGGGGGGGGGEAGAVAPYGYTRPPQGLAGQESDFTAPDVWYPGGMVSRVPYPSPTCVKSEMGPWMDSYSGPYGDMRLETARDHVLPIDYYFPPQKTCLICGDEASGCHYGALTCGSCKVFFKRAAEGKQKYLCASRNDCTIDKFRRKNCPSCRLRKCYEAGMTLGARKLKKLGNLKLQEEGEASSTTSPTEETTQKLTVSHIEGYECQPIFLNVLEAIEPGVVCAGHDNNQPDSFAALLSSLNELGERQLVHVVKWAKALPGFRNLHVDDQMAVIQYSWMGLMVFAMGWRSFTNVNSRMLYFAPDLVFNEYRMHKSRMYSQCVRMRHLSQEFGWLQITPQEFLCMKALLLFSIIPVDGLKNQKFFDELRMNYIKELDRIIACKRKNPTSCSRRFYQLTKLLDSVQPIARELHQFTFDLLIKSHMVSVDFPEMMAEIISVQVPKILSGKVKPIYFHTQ
Sequence of Glucocorticoid receptor (Homo sapiens) (P04150 whole entry, looked up): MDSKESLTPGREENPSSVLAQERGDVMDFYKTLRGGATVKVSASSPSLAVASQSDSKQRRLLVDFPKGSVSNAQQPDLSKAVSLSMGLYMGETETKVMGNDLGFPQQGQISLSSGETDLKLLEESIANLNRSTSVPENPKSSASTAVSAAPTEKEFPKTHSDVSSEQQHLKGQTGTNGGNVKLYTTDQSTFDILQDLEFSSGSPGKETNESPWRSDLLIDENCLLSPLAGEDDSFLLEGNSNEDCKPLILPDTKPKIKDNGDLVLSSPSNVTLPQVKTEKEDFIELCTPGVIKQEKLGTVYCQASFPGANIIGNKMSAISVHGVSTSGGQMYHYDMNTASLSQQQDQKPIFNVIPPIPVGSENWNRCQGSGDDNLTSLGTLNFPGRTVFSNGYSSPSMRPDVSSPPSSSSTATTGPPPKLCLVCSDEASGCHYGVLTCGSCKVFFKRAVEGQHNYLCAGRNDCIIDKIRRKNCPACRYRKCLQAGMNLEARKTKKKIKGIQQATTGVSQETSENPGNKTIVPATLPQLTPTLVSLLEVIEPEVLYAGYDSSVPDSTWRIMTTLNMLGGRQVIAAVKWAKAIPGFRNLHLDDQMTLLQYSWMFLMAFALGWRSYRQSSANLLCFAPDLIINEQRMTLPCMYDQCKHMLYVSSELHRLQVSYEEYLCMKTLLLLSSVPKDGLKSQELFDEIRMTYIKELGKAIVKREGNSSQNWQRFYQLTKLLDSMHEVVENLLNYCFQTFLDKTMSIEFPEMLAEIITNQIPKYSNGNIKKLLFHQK

Consider `COC(=O)[C@H]1[C@H]2C[C@@H]3c4[nH]c5cc(OC)ccc5c4CCN3C[C@H]2C[C@@H](OC(=O)COc2ccc(OC)cc2)[C@@H]1OC`, for which the compound was called inactive in assay [1], in [3], in assay [4], in [5], in [7] and in [10]. Besides, the Potency entry in assay [2], in assay [6], in assay [8], in assay [9] and in assay [14] was “inactive” throughout. Moreover, the Potency in [11] was 21.1 µM (active); in assay [12], 33.5 µM (active); in assay [13] it was 18.8 µM (active).
In the case of `CN(C)C(=O)C(CCN1CCC(O)(c2ccc(Cl)cc2)CC1)(c1ccccc1)c1ccccc1`, the outcome in assay [1], in assay [3], in [4], in assay [5], in [7] and in assay [10] was inactive. Moreover, the Potency result in assay [2], in assay [6], in [8] and in assay [9] was “inactive” in each case. Moreover, the Potency was 5.96 µM (active) in assay [11], 10.6 µM (active) in [12], 10.6 µM (active) in [13] and 24.8 µM (active) in [14].
With `CCCCCOC(=O)Nc1nc(=O)n([C@@H]2O[C@H](C)[C@@H](O)[C@H]2O)cc1F`, the compound was called inactive in assay [1], in assay [3], in assay [4], in assay [5], in assay [7] and in [10]. Moreover, the result in assay [15] was inactive. The Potency entry in assay [2], in assay [6], in assay [8], in assay [11], in assay [12] and in assay [14] was “inactive” in each case.
Take `COCCOC(=O)CC#N`: the result in [1], in [3], in assay [4], in assay [5], in assay [7] and in [10] was inactive. Moreover, in [15], the outcome was inactive. Moreover, the Potency entry in assay [2], in assay [6], in assay [8], in [9], in assay [11] and in [12] was “inactive” in each case. For the same compound, the Potency result in assay [14] was “inactive”.
With `CC(=O)OC(C)(C)C`, the result in assay [1], in assay [3], in assay [4], in assay [5], in assay [7] and in [10] was inactive. Also, the call in [15] was inactive. In addition, the Potency result in assay [2], in assay [6], in assay [8], in assay [11], in assay [12] and in assay [14] was “inactive” each time.
Take `C1CCCCCCCCCCC1`: the fluorescence, % of fluorescein in assay [1] was 0.0284% [at 18.6 µM]. Also, the fluorescence, % of fluorescent control in [2] is -0.122% [at 18.6 µM]; in [4], -0.0432% [at 18.6 µM]; in [6], -0.102% [at 18.6 µM]; in assay [8] it was -0.112% [at 18.6 µM]. Further, the activity change in assay [3] is 0.0049% [at 18.6 µM]. Besides, the fluorescence, % of Rose Bengal in assay [5] was -0.141% [at 18.6 µM]. Besides, the fluorescence, % of fluorescein control in [7] is -0.0289% [at 18.6 µM]. Besides, the compound was classed as inactive in assay [10], in assay [15], in [16] and in assay [18]. Besides, the Potency entry in [11], in assay [12], in assay [13], in assay [17] and in assay [14] was “inactive” in each case.
`CC(C)CCOC(=O)CC(C)C`: the compound was classed as inactive in assay [1], in assay [3], in assay [4], in assay [5], in [7] and in assay [10]. Moreover, the outcome in assay [15] was inactive. In addition, the Potency entry in assay [2], in [6], in assay [8], in assay [9], in [12] and in assay [13] was “inactive” each time. Further, the Potency entry in assay [14] was “inactive”.
On to `COc1cccc(Br)c1`, for which the compound was called inactive in assay [1], in assay [3], in [4], in assay [5], in assay [7] and in assay [10]. For the same compound, the outcome in [15], in [16] and in assay [18] was inactive. In addition, the Potency entry in assay [2], in assay [6], in assay [8], in assay [11], in assay [12] and in assay [13] was “inactive” each time. Further, the Potency result in assay [19], in assay [17] and in assay [14] was “inactive” in each case.
For `O=[N+]([O-])c1ccc(Oc2ccc([N+](=O)[O-])cc2)cc1`, the compound was called inactive in assay [1], in assay [3], in assay [4], in assay [5], in assay [7] and in assay [10]. Moreover, the outcome in assay [15] was inactive. For the same compound, the Potency result in assay [2], in assay [6], in assay [8], in assay [11], in assay [12] and in [14] was “inactive” throughout.
`Cn1cnc2c(=O)[nH]c(N)nc21`: the compound was called inactive in [1], in [3], in [4], in assay [5], in [7] and in assay [10]. Moreover, the result in assay [15] was inactive. The Potency entry in assay [2], in [6], in [8], in assay [11], in assay [12] and in assay [14] was “inactive” throughout. Besides, in assay [13], the Potency was 61.3 µM (active).
Regarding `C#CC(C)(O)CC(C)C` (stereo not drawn), the compound was classed as inactive in assay [1], in assay [3], in assay [4], in assay [5], in assay [7] and in assay [10]. In addition, in assay [15], the outcome was inactive. The Potency result in [2], in assay [6], in [8], in [20], in assay [11] and in [12] was “inactive” in each case. The Potency result in assay [13] and in [14] was “inactive” throughout.
Turning to `C/C=C1\C(=O)C[C@H]2[C@@H]3CCC4=CC(=O)CC[C@]4(C)[C@H]3CC[C@]12C`, the result in assay [1], in assay [3], in assay [4], in [5], in [7] and in assay [10] was inactive. In addition, the Potency result in assay [2], in assay [6], in assay [8] and in assay [14] was “inactive” each time. In addition, the figures for the Potency in assay [11], in assay [12] and in assay [13] were 18.9 µM (active), 10.7 µM (active) and 13.4 µM (active), respectively.
In the case of `Cc1cc(C)c(NC(=O)CN(CC(=O)O)CC(=O)O)c(C)c1Br`, the call in assay [1], in assay [3], in assay [4], in assay [5], in [7] and in assay [10] was inactive. In addition, the outcome in [15] was inactive. The Potency entry in [2], in assay [6], in [8], in assay [9], in [11] and in assay [12] was “inactive” each time. The Potency result in [14] is “inactive”.
For the compound `CCCCCC[C@@H](CCC)C(=O)O`, the call in assay [1], in assay [3], in assay [4], in assay [5], in [7] and in [10] was inactive. The compound was called inactive in assay [15]. In addition, the Potency result in assay [2], in assay [6], in assay [8], in [11], in assay [12] and in [13] was “inactive” in each case. In assay [14], the Potency entry was “inactive”.
Take `Cc1ccc(Nc2ccc(O)c3c2C(=O)c2ccccc2C3=O)cc1`: the compound was called inactive in assay [1], in assay [3], in assay [4], in assay [5], in [7] and in [10]. Further, in [15], the compound was called inactive. Moreover, the Potency entry in [2], in [6], in assay [8], in assay [11], in assay [12] and in assay [14] was “inactive” each time.
